Among all 310,000 compounds or so, about 410 (0.13%) were called active. Inconclusive results (about 2%) are left out. The rule behind the calls is not given here. Only a sample is shown. Potency and affinity values are given separately.
Test: RSV antiviral activity via CPE protection, HEp-2 cells, primary 10 µM value included (AID 2391)
Settings: RSV-induced CPE inhibition, at 10 µM, hits give high values

CPE inhibition, inactive:
Clc1ccc(CSc2ccc(-c3cccnc3)nn2)cc1 20.4%
Cc1c(C(=O)OCC(=O)Nc2c(C)n(C)n(-c3ccccc3)c2=O)oc2ccccc12 0.38%
Cc1cc(OCC(O)CN2CCCC2)cc(C)c1Cl (stereo not given) -0.91%
CC(C)n1c(SCC(=O)N2CCCC2)nc2c1c(=O)n(C)c(=O)n2C -0.46%
CCCN(Cc1nnc(-c2ccccc2Cl)o1)C(=O)c1oc2ccccc2c1C 44%
O=C(c1ccccc1)c1cc([N+](=O)[O-])ccc1N1CCCC1 3.67%
S=c1nccc(-c2cccs2)[nH]1 5.75%
O=C1c2ccccc2NC2(CCCC2)N1N=C1CCCC1 2.08%
O=C1CC(NCc2ccccc2F)C(=O)N1c1ccccc1 (stereo not given) 0.44%
Cc1ccc(NC(=O)CCS(=O)(=O)c2cccc3nonc23)c(Cl)c1 0.71%
COC(=O)c1ccc(CSc2nc3ccccc3c(=O)n2CC(C)C)o1 4.85%
COC(=O)c1ccc(Cn2nnc3ccccc3c2=O)o1 4.91%
Cc1c(C)c2ccc(OCC(=O)Nc3nccs3)cc2oc1=O 20.3%
COc1ccc(OC)c(N(C(=O)c2ccco2)C(C(=O)NC2CCCC2)c2ccc(N3CCOCC3)cc2)c1 (stereo not given) 1.32%
CCOc1ccc(/C=C2\SC(=S)N(NS(=O)(=O)c3ccccc3)C2=O)cc1OC 2.94%
COc1cc(/C=C2\SC(=S)N(NS(=O)(=O)c3ccccc3)C2=O)ccc1O 4.97%
CN1CCN(C(=O)c2cc(Cl)cc(Cl)c2NC(=O)c2ccco2)CC1 0.57%
Cc1cc(NC(=O)c2cc3ccccc3o2)ccc1NC(=O)c1ccccc1 5.86%
O=C(Nc1ccc(NC(=O)c2cc3ccccc3o2)cc1)c1ccc2c(c1)OCCO2 6.03%
Cc1ccc(N(CC(=O)NCCc2ccc(F)cc2)S(=O)(=O)c2ccc(Cl)c([N+](=O)[O-])c2)c(C)c1 3.85%
Cc1cc(C)c2nc(N3CCC(C(=O)NCCCN4CCCCC4)CC3)sc2c1 21.9%
Cc1cccc(S(=O)(=O)Nc2ccc(-c3cn4ccccc4n3)cc2)c1 21%
COC(=O)Cn1c(=NC(=O)c2cccc(OC)c2)sc2cc(OC)ccc21 1.97%
NNC(=O)c1cc(-c2ccccc2)sc1N 1.27%
Nc1c(C(=O)N/N=C/c2ccc(Cl)cc2)cnn1-c1ccccc1 0.12%
CC(C)CCN1CCN(Cc2cccn2-c2nccs2)CC1CCO (stereo not given) 1.17%
OCCC1CN(Cc2cccn2-c2nccs2)CCN1Cc1ccccc1 (stereo not given) -1.03%
COc1ccc(Cn2nnnc2C(c2cccs2)N2CCOCC2)cc1 (stereo not given) 0.05%
CC(=O)Nc1ccc(NC(=O)c2c(C)nn(Cc3ccccc3)c2Cl)cc1 5.46%
Cc1nn(-c2ccccc2Cl)c(Cl)c1/C=N/Nc1cccc(C(=O)O)c1 3.47%
Cc1nn(-c2ccccc2Cl)c(Cl)c1/C=N/Nc1nc2ccccc2s1 4.62%
CCC(C(=O)Nc1c2c(nn1C(C)(C)C)CS(=O)(=O)C2)c1ccccc1 (stereo not given) 1.09%
Cn1ccnc1SCc1ccc(Cl)cc1Cl 1.17%
CN(C)/C=C/c1onc(-c2c(Cl)cccc2Cl)c1C#N 1.69%
N#Cc1c(-c2ccccc2Cl)noc1/C=C/Nc1ccc(C(=O)O)cc1 2.42%
O=C(c1ccccc1Sc1c(Cl)cccc1[N+](=O)[O-])N1CCOCC1 4.6%
COc1ccc(/C(C)=N/NC(=O)C2C3CCCCC32)c(OC)c1 (stereo not given) -0.16%
CCc1ccc(OCC(=O)Nc2ccc3c(c2)OCCO3)cc1 0.88%
Cc1ccc2c(c1)cc(CN(Cc1cccs1)C(=O)c1ccco1)c1nnnn12 4.88%
Cc1ccc2c(c1)cc(CN(Cc1ccco1)C(=O)N1CCOCC1)c1nnnn12 -0.68%
O=C(c1ccc(Cl)c(S(=O)(=O)N2CCCC2)c1)N1CCOCC1 4.9%
O=c1[nH]c(CNCc2cccnc2)nc2ccccc12 1.68%
CCC1C(=O)n2nc(-c3ccccc3)cc2N=C1C (stereo not given) 0.9%
Cc1cc(NC(=O)COC(=O)c2oc3c(Cl)cccc3c2C)no1 2.63%
Cc1cc(NC(=O)COC(=O)c2cc(S(=O)(=O)N(C)c3ccccc3)ccc2Cl)no1 0.4%
Cc1cc(NC(=O)c2c(Cl)cccc2Cl)no1 -0.16%
Cc1cccc(NS(=O)(=O)c2cc(C(=O)OCC(=O)Nc3cc(C)on3)ccc2C)c1 -0.1%
Cc1cc(NC(=O)COC(=O)c2ccc(NS(=O)(=O)c3ccc(C)c(C)c3)cc2)no1 0.64%
Cc1cc(NC(=O)COc2ccc(N(C)S(=O)(=O)c3ccccc3)cc2)no1 0.18%
O=C(CNC(=O)c1ccc(Br)o1)NNC(=O)c1cccc(Cl)c1 -2.18%
O=C1N=c2ccccc2=C1c1sc(NS(=O)(=O)c2ccccc2)nc1O 4.47%
CCOC(=O)N1CCC(N2CCCC(CO)(Cc3ccccc3C)C2)CC1 (stereo not given) 0.07%
CC(=O)c1cccc(NC(=O)c2csc3c2CCCCC3)c1 13.4%
N#Cc1ccccc1CSc1ncccc1C(=O)O -0.85%
CCOC(=O)C1=C(NC(=S)NC(=O)c2ccccc2)c2ccccc2CC1(C)CC (stereo not given) 43.2%
CCOC(=O)C1=C(NC(=S)NC(=O)c2ccccc2)c2ccccc2CC1(C)C 7.06%
CCOc1cc(/C=C2\SC(=NC)N(C)C2=O)c(Br)cc1OC(C)=O 1.71%
Cc1cccc(C)c1OCc1n[nH]c(=S)o1 0.21%
Cc1ccc2c(c1)COc1c3ccc(C(=O)NC(C)C)cc3nn1-2 16.2%
Cc1ccc2c(c1)COc1c3ccc(C(=O)N[C@@H](CO)C(C)C)cc3nn1-2 15%
CCN(CC)CCN(Cc1cc2cc3c(cc2[nH]c1=O)OCO3)C(=S)NCc1ccco1 -1.07%
CCOC(=O)CN1C(=O)N[C@@H](c2cccc(F)c2)C(C(=O)OC)=C1C 9.26%
CCOC(=O)CN1C(=O)N[C@@H](c2ccccc2)C(C(C)=O)=C1C 2.81%
OC(CNC1CCCC1)COc1ccc(Cl)cc1 (stereo not given) -0.21%
COc1ccc(OC)c(CN2CCC(CO)(CCOc3ccccc3)CC2)c1 -2.58%
O=C(CCCc1cccs1)Nc1nc2c(s1)CCCC2 1.81%
O=C(Nc1nc2c(s1)CCCC2)c1cccs1 14.3%
O=C(Nc1nc2c(s1)CCCC2)c1ccc(S(=O)(=O)N2CCCc3ccccc32)cc1 1.63%
O=C(Nc1nc2c(s1)CCCC2)c1cccc(S(=O)(=O)N2CCCc3ccccc32)c1 7.22%
O=C(COc1ccccc1)Nc1nc2c(s1)CCCC2 14%
COc1ccc(OCC(=O)Nc2nc3c(s2)CCCC3)cc1 6.78%
COC(=O)c1ccc(C(C(=O)NC2CCCCC2)N(Cc2ccc(F)cc2)C(=O)Cc2cccs2)cc1 (stereo not given) 7.57%
CC(=O)OCCNC(=O)Cn1cnc2c1c(=O)n(C)c(=O)n2C 0.79%
COc1ccc(C2CC(C(F)(F)F)n3nc(C(N)=O)c(Cl)c3N2)cc1OC (stereo not given) 3.38%
CC1CCN(CC(=O)Nc2ccc(S(=O)(=O)N3CCCCC3)cc2)CC1 -0.34%
Cc1ccc(N2CC(C(=O)Nc3ccc(S(=O)(=O)N4CCOCC4)cc3)CC2=O)cc1 (stereo not given) -0.55%
COc1ccc(CCNC(C)=O)cc1 3.67%
CCOC(=O)C1(Cc2cccc(OC)c2)CCN(CCO)CC1 -1.67%
Cc1c(C(=O)N(C)Cc2cccc(F)c2)oc2c(Cl)cccc12 18%
COc1cc(-c2nc3c(c(C)nn3-c3ccccc3)c3cc(OC)c(OC)cc23)ccc1O 57.5%
COc1cc2c(-c3ccccc3O)nc3c(c(C)nn3-c3ccccc3)c2cc1OC 1.81%
Cc1ccc(Nc2nc(CSc3nnc(-c4ccncc4)n3C)cs2)cc1 1.07%
Cc1cc(C)n2nc(SCc3c(F)cccc3Cl)nc2n1 0.85%
CN(CCO)S(=O)(=O)c1ccc2c(c1)C(=NO)c1cc(S(=O)(=O)N(C)CCO)ccc1-2 -0.46%
CN(C)S(=O)(=O)c1ccc2c(c1)C(=NO)c1cc(S(=O)(=O)N(C)C)ccc1-2 2.67%
CCS(=O)(=O)N1CCN(c2ccccn2)CC1 -0.21%
Cn1nnnc1SCC(=O)N(C1CCCCC1)C1CCS(=O)(=O)C1 (stereo not given) -0.03%
CCC(=O)NCCc1nc2cc(NC(=O)Nc3ccccc3)ccc2n1C 1.28%
CC(NC(=O)c1ccc(F)cc1Cl)C1CC2CCC1C2 (stereo not given) 1.15%
COCc1cc(C)nc(SCC(=O)Nc2cc(C(F)(F)F)ccc2N2CCOCC2)c1C#N 1.23%
COCc1cc(C)nc(SCC(=O)Nc2ccc(N3CCOCC3)cc2)c1C#N 1.56%
CC(=O)CC(C)(C)n1nnc(-c2ccccc2)n1 1.03%
COc1ccc(CNC(=O)N2CCN(c3ccc(F)cc3)CC2)cc1 0.79%
Cn1c(SCc2ccccc2)nnc1-c1ccco1 3.37%
Nn1c(SCc2cccc3ccccc23)nnc1-c1ccco1 0.35%

From PubChem BioAssay AID2391 (Southern Research Specialized Biocontainment Screening …, 2010)
